Screens: PubChem BioAssay, National Center for Advancing Translational Sciences (NCATS)
Most compounds without a hit are left out; they make up all but 5.7% or so of the library.
KB-3-1 tox: KB-3-1 parental cell cytotoxicity; 1.4% of 400,000 active; Potency, µM (highest dose often 46.1 µM), hits mostly cytotoxic; KB-3-1 viability, CellTiter-Glo ATP luminescence, 72 h; also: nearly all actives have a fitted effect of over 60% in size
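72 h, 37 °C compound treatment of KB-3-1 parental cells; CellTiter-Glo added, 10 min, luminescence read. Data corrected against DMSO-only plates and normalized before curve fitting.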
HT1080-NT tox: kills 2HG-producing HT-1080-NT fibrosarcoma cells; HT-1080-NT fibrosarcoma viability, CellTiter-Glo ATP luminescence, 48 h; Potency, µM (highest dose often 46.1 µM), without a hit: at the highest dose activity, negative = less viability, usual class: cytotoxic; 1.6% of 360,000 active;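 also: NT is the 2HG producing partner of a matched IDH1 knockdown line; 0% = DMSO-treated cells and -100% = media-only wells without cells; nearly all actives have a fitted effect of over 55% in size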
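Toxicity toward the 2HG-producing NT line was scored as %Activity, normalised to DMSO and no-cell wells, from CellTiter-Glo luminescence after 48 hours' treatment.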
KB-V1 cytotox: KB-V1 MDR subline cytotoxicity | KB-V1 MDR cells viability, CellTiter-Glo, 72 h | Potency, µM (doses to about 46.1 µM), usual class: cytotoxic | 3.4% of 400,000 active | AID 1347076; also: nearly all actives have a fitted effect of over 60% in size
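Following 72 h at 37 degrees C with compound, KB-V1 cell viability was read by CellTiter-Glo luminescence, medium being phenol-red-free DMEM plus 10% FBS; concentration-response parameters came from normalized, curve-fitted qHTS data.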
HT1080 IDH1KD tx: kills HT-1080 cells with IDH1 knockdown | HT-1080 IDH1 knockdown viability, ATP luminescence, 48 h | 2% of 360,000 active | Potency, µM (series often up to 46.1 µM), for inactives: at the top dose activity, negative = toxicity, most hits filed as cytotoxic | AID 686971;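 also: 0% = DMSO wells and -100% = cell-free medium wells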
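Knockdown cells (IDH1KD HT-1080) received compounds 2 h after plating at 750 cells/well and were kept 48 h at 37 °C in 5% FBS RPMI. A CellTiter-Glo luminescence read gave % activity for curve fitting.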
The depositor's hits bear a star; i = inactive; ? = inconclusive; . = no result given; ! = not active in a repeat; [ ] = another dose, or the depositor's remark. Calls follow the shape of the dose curve; as a rule, active = well fitted curve in the direction sought with a large enough effect; inconclusive = small, poorly fitted or top-dose-only effect, or another doubt; inactive = no such curve, though single readings can be large; an effect the other way counts as inactive or inconclusive. Unless noted, % is scaled to controls: 0 for no effect and ±100 for the full control effect; potency is read from the fitted curve at half-maximal effect.

SMILES	KB-3-1 tox	HT1080-NT tox	KB-V1 cytotox	HT1080 IDH1KD tx
Clc1cccc(N2CCN(c3nc4ccccc4c4nc(-c5ccccc5)nn34)CC2)c1	i	.	?	.
C(=C\c1ccnc2ccccc12)/c1cc2c3c(c1)CCCN3CCC2	i	.	i	.
COc1cccc(CNCCSc2nnnn2C)c1OCc1ccc(Cl)cc1	?	.	i	.
COc1cccc(OCc2cc(=O)n3c(-c4ccccc4)csc3n2)c1	i	.	i	.
CCN1CCN(c2ccc(S(=O)(=O)N3CCCCC3)cc2NC(=O)COc2ccc(F)cc2Cl)CC1	?	21µM*	i	18µM*
Cc1ccc(NS(=O)(=O)c2cccc(C(=O)N3CCCCC3)c2)cc1	i	9%	12µM*	12%
CCC(=NNC(=O)c1ccc2c(c1)nc(C)n2CC)c1cc(F)ccc1O	?	-6%	2.3µM*	?
NC(=O)Cn1c(S(=O)(=O)Cc2ccccc2)nc2ccccc21	i	?	i	26%
CCOC(=O)c1c(C=O)c(C)n(Cc2ccc(Cl)cc2)c1C	i	1%	3.7µM*	-13%
Cc1ccc(NC(=O)CCC(=O)NNC(=S)Nc2ccccc2)c(C)c1	i	7%	i	0%
CCOC(=O)C1CCN(S(=O)(=O)c2cc3c4c(c2)CC(=O)N4CCC3)CC1	i	.	i	.
NC(c1ccccc1)c1csc(Nc2ccc(C(F)(F)F)cn2)n1 (configuration not stated)	i	?	i	?
CCOC(=O)c1ccc(NC(=O)c2cccc(S(=O)(=O)N3CCOCC3)c2)cc1	i	-29%	23µM*	-29%
COc1ccc(C(=O)Nc2nc3c(s2)CCCC3)cc1S(=O)(=O)N1CCCc2ccccc21	?	-4%	5.2µM*	?
CSc1ccccc1OCc1cc(C(=O)NCCC2=CCCCC2)no1	i	?	23µM*	-19%
COc1ccc(C2c3c(-c4ccccc4O)n[nH]c3C(=O)N2Cc2ccco2)cc1OC (configuration not stated)	i	?	i	-17%
O=C(Nc1ccc(F)cc1)C1CCN(c2nc3ccccc3nc2C(F)(F)F)CC1	i	.	i	.
C[C@@H]1CCCCO[C@H](CN(C)Cc2ccc(C(F)(F)F)cc2)[C@H](C)CN([C@@H](C)CO)C(=O)c2cc(NC(=O)Cc3ccccc3)ccc2O1	?	16µM*	26µM*	18µM*
CCCCCCCCN1C(=O)C(O)=C(C(C)=O)C1c1ccccn1 (configuration not stated)	i	-1%	16µM*	3%
CCOC(=O)c1ccc(NC(=O)COc2ccc(CNC3CCCCC3)cc2OC)cc1	i	23µM*	?	16µM*
COc1cccc(-n2c(SCC(=O)Nc3cc(C)ccc3C)nc3c(oc4ccccc43)c2=O)c1	i	.	i	.
CC(=O)c1c(C)[nH]c(C(=O)NCc2ccccc2F)c1C	i	10%	i	6%
CCOC(=O)[C@]12CCC=C1N(Cc1ccc3c(c1)OCO3)C(=O)[C@H](CC(=O)NCC13CC4CC(CC(C4)C1)C3)C2	?	?	23µM*	?
Cc1nn(Cc2ccccc2Cl)c(C)c1NC(=O)c1noc2c1CCCCC2	?	-7%	i	10µM*
CCc1ccc(CNC(=O)CN2C(=O)c3cccnc3Oc3ccc(Cl)cc32)cc1	i	.	i	.
SMILES	KB-3-1 tox	HT1080-NT tox	KB-V1 cytotox	HT1080 IDH1KD tx
CCOC(=O)C1=C(c2ccccc2)NC(=O)NC1c1ccsc1 (configuration not stated)	i	0%	i	2%
COc1ccc(C(CNc2ccc(S(=O)(=O)N3CCN(C)CC3)cc2[N+](=O)[O-])N(C)C)cc1 (configuration not stated)	i	-4%	?	5%
Fc1ccc(-c2nc(Nc3ccc(F)c(Cl)c3)nc3c2COc2ccccc2-3)cc1	i	.	i	.
CCn1ncc(Br)c1C(=O)Nc1ccccc1C(=O)OC	21µM*	1%	?	2%
Cc1ccc(S(=O)(=O)N2CCCCC2CCNC(=O)C(=O)NCc2cccnc2)cc1 (configuration not stated)	8.2µM*	?	?	?
CN(C)S(=O)(=O)c1cccc(C(=O)NCCNC(=O)c2cccc(S(=O)(=O)N(C)C)c2)c1	i	5%	i	5%
CN(CC(=O)Nc1ccc(Cl)c(C(F)(F)F)c1)C(=O)c1cccc2cccnc12	i	0%	18µM*	-4%
CNC(=O)c1sc2nc(-c3ccc(OC)cc3)cn2c1C	i	13%	i	5%
Cc1nn(Cc2ccc(F)cc2)c(C)c1NC(=O)c1cnn2c1NC(c1ccccc1)CC2C(F)(F)F (configuration not stated)	i	10%[9.24 µM]	i	-1%
COc1ccc(NC(=O)Nc2ccccc2C(N)=O)cc1OC	i	4%	i	-15%
CCOc1ccc(-n2c(SC(C)C(=O)OC)nc3c([nH]c4ccccc43)c2=O)cc1 (configuration not stated)	i	.	i	.
NC(=O)c1ccsc1NC(=O)CSc1n[nH]c(N)n1	i	-6%	i	-1%
COC(=O)c1cc(-c2c(C)oc3cc(OC)ccc3c2=O)c(C)o1	i	7%	18µM*	4%
COc1cccc(NC(=S)N2CCn3cccc3C2c2cccnc2)c1 (configuration not stated)	i	-3%	i	-14%
NC(Cc1ccc(C(F)(F)F)cc1)c1csc(Nc2ccccn2)n1 (configuration not stated)	i	21µM*	i	?
Cc1cc(F)ccc1S(=O)(=O)Nc1ccccc1C(=O)Nc1ccccc1-c1nc2ccccc2[nH]1	?	?	18µM*	?
CCc1ccc2nc(SCC(=O)N(CC)CC)c(C#N)cc2c1	i	-1%	13µM*	-2%
CC(C)CCNC(=O)c1ccc2c(c1)ncn2C1CCCCC1	i	-1%	13µM*	-16%
Cc1ccc(COC(=O)c2[nH]c3c(c2C)C(=O)CC(c2ccc(Cl)cc2)C3)cc1 (configuration not stated)	i	.	?	.
Cc1ccc(C)c(NC(=O)C(=O)NCCc2csc(-c3cccc(F)c3)n2)c1	i	.	i	.
O=C(/C=C/c1ccccc1)NC(=S)Nc1ccc2c3c(cccc13)CC2	4.1µM*	13%	i	21%
COc1ccc(C(=O)NCCn2cc(SCC(=O)NCc3ccco3)c3ccccc32)cc1	16µM*	-4%	?	?
COc1ccc(-c2noc(C3CCCN(S(=O)(=O)c4cccc(Cl)c4)C3)n2)cc1OC (configuration not stated)	?	6%	5.2µM*	-5%
COc1cccc2c1C(=O)c1c(O)c3c(c(O)c1C2=O)C[C@@](O)(C(=O)CO)C[C@@H]3OC1CC(N)C(O)C(C)O1 (some centres not stated)	?	?	.	4.6µM*
Cc1ccc(CCNC(=O)C2CCCN(C(=O)c3cc4sccc4n3C)C2)cc1 (configuration not stated)	i	0%	i	-21%
COCCCNC(=O)c1cc(Cc2ccccc2)sc1N	i	-1%	i	7%
